Laboratory results: paper PMC5540273 (PLoS ONE, 2017)

test system: MERTK; details: concentration: 1 μM,replicates: in singlicate; n = 1
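Also: KINOMEscan kinase panel screen.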

| SMILES | %Inh |
| --- | --- |
| CN(C)CCOc1ccc(-c2cc(-c3c[nH]nc3-c3ccccn3)ccn2)cc1 [GW835314] | 0% |
| Cl.Cl.NC[C@H](Cc1ccc(C(F)(F)F)cc1)NC(=O)c1cc(Br)c(-c2ccnc3[nH]ccc23)s1 [GSK1487252] | 59% |
| CCn1c(-c2nonc2N)nc2c(C#CC(C)(C)O)nc(OCCN)cc21.Cl.Cl [GSK902056] | 0% |
| Cl.Cl.Nc1nc(-c2ccc3c(N)n[nH]c3c2)cc(N2CCCC(NC(=O)c3ccccc3)C2)n1 (stereo not drawn) [GSK2286775] | 0% |
| Nc1nc(Nc2ccccc2)cc(-c2ccc3c(N)n[nH]c3c2)n1 [GSK2225749] | 26% |
| O=C(NCCNc1ccnc(NCc2ccc(F)cc2)n1)c1cc2ccccc2s1 [GSK1379944] | 34% |
| CC(C)Nc1cc(-c2ccc3c(N)n[nH]c3c2)nc(N)n1 [GSK2221681] | 35% |
| Cl.Oc1cc(-c2nc(-c3ccccc3)[nH]c2-c2ccncc2)ccc1Cl [SB-386023] | 0% |
| Cc1n[nH]c2ccc(-c3cc(OC[C@@H](N)Cc4ccccc4)cnc3-c3ccoc3)cc12.O=C(O)C(F)(F)F.O=C(O)C(F)(F)F [GSK507358] | 9% |
| Cc1ccc2c(-c3ccncc3)c(-c3ccc(F)cc3)nn2c1.Cl [GW461484] | 13% |
| Cc1occc1-c1nc(N)c(OC[C@@H](N)Cc2c[nH]c3ccccc23)cc1-c1cc2c(C)n[nH]c2cn1 [GSK1660450] | 31% |
| NC(=O)c1cc(-c2ccccc2)cc2c(C3CCNCC3)c[nH]c12 [GSK301362] | 38% |
| Cc1cc2cn[nH]c2cc1-c1cccc2c(N)c(C(N)=O)nnc12 | 0% |
| O=C(NCCCN1CCOC1=O)c1cnc(NCc2cc(Cl)ccc2Cl)nc1NC1CCCC1 | 75% |

test system: MET; details: concentration: 1 μM,replicates: in singlicate; n = 1

| SMILES | %Inh |
| --- | --- |
| CCN(CC)CCOc1ccc(Nc2ncc3cc(-c4c(Cl)cccc4Cl)c(=O)n(C)c3n2)cc1 [SB-601273] | 78% |
| CNC(=O)c1ccccc1Sc1ccc2c(/C=C/c3ccccn3)n[nH]c2c1 | 12% |
| C[C@@H]1CCN(C(=O)CC#N)C[C@@H]1N(C)c1ncnc2[nH]ccc12 | 0% |
| Cl.Cl.NC[C@H](CC1CCCCC1)NC(=O)c1cc(Br)c(-c2ccnc3[nH]ccc23)s1 [GSK1581427] | 0% |
| C=CC(=O)Nc1cc2c(Nc3ccc(F)c(Cl)c3)ncnc2cc1OCCCN1CCOCC1 [GW781483] | 50% |
| COc1ccc(C[C@@H](CN)NC(=O)c2cc(Br)c(-c3ccnc4[nH]ccc34)s2)cc1.Cl.Cl [GSK1389063] | 33% |
| CCN(CC)CCCCNc1ncc2cc(-c3c(Cl)cccc3Cl)c(NC(=O)NC(C)(C)C)nc2n1 | 60% |
| CN(C)CC(O)COc1ccc(Nc2nccc(-c3cnn4nc(N5CCOCC5)ccc34)n2)cc1 (stereo not drawn) [GW767488] | 0% |
| Cc1ccc(-n2nc(C(C)(C)C)cc2NC(=O)Nc2ccc(OCCN3CCOCC3)c3ccccc23)cc1 [GW839464] | 9% |
| CC(C)N1C(=O)Cc2cc(Nc3ncc(C(F)(F)F)c(NCc4cccc(S(C)(=O)=O)c4)n3)ccc21 | 81% |
| C[C@H]1Oc2cc(cnc2N)-c2c(nn(C)c2C#N)CN(C)C(=O)c2ccc(F)cc21 | 10% |
| CN(C)CCOc1ccc(-c2cc(-c3c[nH]nc3-c3ccccn3)ccn2)cc1 [GW835314] | 2% |
| Cl.Cl.NC[C@H](Cc1ccc(C(F)(F)F)cc1)NC(=O)c1cc(Br)c(-c2ccnc3[nH]ccc23)s1 [GSK1487252] | 2% |
| CCn1c(-c2nonc2N)nc2c(C#CC(C)(C)O)nc(OCCN)cc21.Cl.Cl [GSK902056] | 0% |
| Cl.Cl.Nc1nc(-c2ccc3c(N)n[nH]c3c2)cc(N2CCCC(NC(=O)c3ccccc3)C2)n1 (stereo not drawn) [GSK2286775] | 0% |
| Nc1nc(Nc2ccccc2)cc(-c2ccc3c(N)n[nH]c3c2)n1 [GSK2225749] | 0% |
| O=C(NCCNc1ccnc(NCc2ccc(F)cc2)n1)c1cc2ccccc2s1 [GSK1379944] | 12% |
| CC(C)Nc1cc(-c2ccc3c(N)n[nH]c3c2)nc(N)n1 [GSK2221681] | 0% |
| Cl.Oc1cc(-c2nc(-c3ccccc3)[nH]c2-c2ccncc2)ccc1Cl [SB-386023] | 9% |
| Cc1n[nH]c2ccc(-c3cc(OC[C@@H](N)Cc4ccccc4)cnc3-c3ccoc3)cc12.O=C(O)C(F)(F)F.O=C(O)C(F)(F)F [GSK507358] | 0% |
| Cc1ccc2c(-c3ccncc3)c(-c3ccc(F)cc3)nn2c1.Cl [GW461484] | 0% |
| Cc1occc1-c1nc(N)c(OC[C@@H](N)Cc2c[nH]c3ccccc23)cc1-c1cc2c(C)n[nH]c2cn1 [GSK1660450] | 0% |
| NC(=O)c1cc(-c2ccccc2)cc2c(C3CCNCC3)c[nH]c12 [GSK301362] | 9% |
| Cc1cc2cn[nH]c2cc1-c1cccc2c(N)c(C(N)=O)nnc12 | 7% |
| O=C(NCCCN1CCOC1=O)c1cnc(NCc2cc(Cl)ccc2Cl)nc1NC1CCCC1 | 63% |
